# Reference: PubChem BioAssay
# Activity calls are given as the source filed them.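 Rule for the calls: active = compound whose remaining NAD level is above about 45 nM (limit read from the data); inactive = the rest.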
# Target: NAD(+) hydrolase SARM1 (Homo sapiens) (UniProt Q6SZW1)
# Assay: SARM1 TIR NADase inhibitors, cell lysate, NAD-Glo luminescence (AID 1508614);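 note: higher remaining NAD means stronger inhibition of SARM1 NADase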
# Conditions: SAM-TIR HEK293T lysate NADase, at 1 µM, active compounds read high
# NAD(+) hydrolase SARM1 (Homo sapiens), sequence (Q6SZW1 whole entry, looked up): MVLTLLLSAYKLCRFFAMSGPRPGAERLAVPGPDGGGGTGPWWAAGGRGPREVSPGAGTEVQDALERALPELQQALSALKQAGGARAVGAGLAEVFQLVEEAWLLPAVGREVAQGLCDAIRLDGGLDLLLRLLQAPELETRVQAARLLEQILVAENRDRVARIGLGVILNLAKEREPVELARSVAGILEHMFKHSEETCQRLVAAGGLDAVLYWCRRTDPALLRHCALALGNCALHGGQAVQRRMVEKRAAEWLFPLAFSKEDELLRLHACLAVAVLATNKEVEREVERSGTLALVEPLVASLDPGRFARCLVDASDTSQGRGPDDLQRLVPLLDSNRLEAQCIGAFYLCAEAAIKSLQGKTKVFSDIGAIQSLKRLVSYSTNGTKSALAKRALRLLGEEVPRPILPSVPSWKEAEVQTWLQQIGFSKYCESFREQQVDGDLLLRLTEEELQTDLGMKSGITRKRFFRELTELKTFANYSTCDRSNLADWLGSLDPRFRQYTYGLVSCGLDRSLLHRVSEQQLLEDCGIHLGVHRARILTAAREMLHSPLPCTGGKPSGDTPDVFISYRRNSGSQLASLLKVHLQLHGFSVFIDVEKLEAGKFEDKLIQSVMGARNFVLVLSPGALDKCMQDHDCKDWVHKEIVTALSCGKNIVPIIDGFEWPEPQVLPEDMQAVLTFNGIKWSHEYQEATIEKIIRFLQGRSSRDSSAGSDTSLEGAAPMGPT
row,SMILES,remaining NAD
1,CO/N=C(\C(=O)N[C@@H]1C(=O)N2C(C(=O)O)=C(CSc3nnnn3C)CS[C@H]12)c1csc(N)n1,10 nM (inactive)
2,COc1cc(/C=C/C(=O)N2CCCCCCC2)cc(OC)c1OC,10 nM (inactive)
3,Cc1ncc(COP(=O)([O-])[O-])c(CN(CCN(CC(=O)[O-])Cc2c(COP(=O)([O-])[O-])cnc(C)c2[O-])CC(=O)[O-])c1[O-].[H+].[H+].[H+].[Mn+2].[Na+].[Na+].[Na+],10 nM (inactive)
4,C=C(C)[C@H]1CC=C(C)CC1,10 nM (inactive)
5,CO[C@H]1C[C@H](O[C@@H]2/C(C)=C\C[C@@H]3C[C@@H](C[C@]4(C=C[C@H](C)[C@@H](C(C)C)O4)O3)OC(=O)[C@@H]3C=C(C)[C@@H](O)[C@H]4OC/C(=C/C=C\[C@@H]2C)[C@]43O)O[C@@H](C)[C@H]1O[C@H]1C[C@@H](OC)[C@H](NC(C)=O)[C@H](C)O1,10 nM (inactive)
6,CC(=O)O[C@@H]1C[C@@H]2CC[C@@]1(C)C2(C)C,10 nM (inactive)
7,Nc1ncnc(Nc2ccc(Cl)cc2)n1,10 nM (inactive)
8,C[C@@H]1O[C@@H]1P(=O)(O)O,10 nM (inactive)
9,CCCCCCCCCC(=O)N[C@H]1[C@H](Oc2c3cc4cc2Oc2ccc(cc2Cl)[C@@H](O[C@@H]2O[C@H](CO)[C@@H](O)[C@H](O)[C@H]2NC(C)=O)[C@@H]2NC(=O)[C@H](NC(=O)[C@@H]4NC(=O)[C@H]4NC(=O)[C@@H](Cc5ccc(c(Cl)c5)O3)NC(=O)[C@@H](N)c3ccc(O)c(c3)Oc3cc(O)cc4c3)c3ccc(O)c(c3)-c3c(OC4O[C@H](CO)[C@@H](O)[C@H](O)[C@@H]4O)cc(O)cc3[C@@H](C(=O)O)NC2=O)O[C@H](CO)[C@@H](O)[C@@H]1O (stereo partly specified),10 nM (inactive)
10,CCC(=O)OCC(=O)[C@@]1(OC(=O)CC)[C@H](C)C[C@H]2[C@H]3[C@H]([C@@H](O)C[C@@]21C)[C@@]1(C)C=CC(=O)C=C1C[C@H]3Cl,10 nM (inactive)
11,C#C[C@]1(OC(C)=O)CC[C@H]2[C@@H]3CCC4=C/C(=N\O)CC[C@@H]4[C@H]3CC[C@@]21CC,10 nM (inactive)
12,S=C1SCN(Cc2ccccc2)CN1Cc1ccccc1,10 nM (inactive)
13,CC(=O)OCC(=O)[C@@]1(O)CC[C@H]2[C@@H]3CCC4=CC(=O)C=C[C@]4(C)[C@@]3(Cl)[C@@H](Cl)C[C@@]21C,10 nM (inactive)
14,CCCCCCOC(=O)/N=C(\N)c1ccc(NCc2nc3cc(C(=O)N(CCC(=O)OCC)c4ccccn4)ccc3n2C)cc1,10 nM (inactive)
15,CC(=O)N1CCN(c2ccc(OC[C@@H]3CO[C@@](Cn4ccnc4)(c4ccc(Cl)cc4Cl)O3)cc2)CC1,10 nM (inactive)
16,CC(=O)c1ccc2c(c1)N(CCCN1CCN(CCO)CC1)c1ccccc1S2,10 nM (inactive)
17,CC(C)CC(NC(=O)C(C)NC(=O)CNC(=O)C(NC=O)C(C)C)C(=O)NC(C)C(=O)NC(C(=O)NC(C(=O)NC(C(=O)NC(Cc1c[nH]c2ccccc12)C(=O)NC(CC(C)C)C(=O)NC(Cc1c[nH]c2ccccc12)C(=O)NC(CC(C)C)C(=O)NC(Cc1c[nH]c2ccccc12)C(=O)NC(CC(C)C)C(=O)NC(Cc1c[nH]c2ccccc12)C(=O)NCCO)C(C)C)C(C)C)C(C)C (stereo unspecified),10 nM (inactive)
18,C[C@]12CC[C@@H]3c4ccc(O)cc4CC[C@H]3[C@@H]1C[C@H](O)[C@@H]2O,48 nM (active)
19,OC[C@H]1O[C@@H](O[C@H]2[C@H](O)[C@@H](O)[C@@H](O)O[C@@H]2CO)[C@H](O)[C@@H](O)[C@H]1O,10 nM (inactive)
20,CN(N=O)C(=O)N[C@@H](C=O)[C@@H](O)[C@H](O)[C@H](O)CO,10 nM (inactive)
21,Cn1c2ncnc-2c(O)n(C)c1=O,10 nM (inactive)
22,O=C(O[C@H]1CN2CCC1CC2)N1CCc2ccccc2[C@@H]1c1ccccc1,10 nM (inactive)
23,CCCCCCCCCC[N+](C)(C)Cc1ccccc1,10 nM (inactive)
24,CCOC(=S)SSC(=S)OCC,10 nM (inactive)
25,C[C@H]1C[C@H]2[C@@H]3CCC4=CC(=O)C=C[C@]4(C)[C@@]3(F)[C@@H](O)C[C@]2(C)[C@@]1(O)C(=O)COP(=O)(O)O,10 nM (inactive)
26,CC/C=C\C/C=C\C/C=C\C/C=C\C/C=C\C/C=C\CCC(=O)OCC (tested in a mixture with another compound),10 nM (inactive)
